Here are results for one sequence from patent US20260200999, “SYNTHETIC TRANSCRIPTION FACTORS” (ETH ZURICH, published 2026).

Assay [1] deals with T1, MTERF1 73-399::RelA 430-551 (Homo sapiens, UniProt Q99551 SEQ:1-327).
T1 chain: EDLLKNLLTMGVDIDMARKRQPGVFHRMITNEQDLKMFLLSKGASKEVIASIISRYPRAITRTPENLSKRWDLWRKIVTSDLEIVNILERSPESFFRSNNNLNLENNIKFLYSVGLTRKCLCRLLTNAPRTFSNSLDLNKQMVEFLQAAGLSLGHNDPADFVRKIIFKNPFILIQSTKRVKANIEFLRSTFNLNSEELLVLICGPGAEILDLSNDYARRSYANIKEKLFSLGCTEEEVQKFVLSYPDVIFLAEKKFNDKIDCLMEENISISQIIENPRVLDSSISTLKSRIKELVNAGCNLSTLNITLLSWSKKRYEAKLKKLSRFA
The experiment in a line: cell_activity; HEK293 reporter; reduced but not abolished. The settings on record: tags: RelA 430-551 TAD fusion; dsDNA, one strand shown.

The target in assay [2] is T2, MTERF1 104-399::RelA 430-551 (Homo sapiens, UniProt Q99551 SEQ:1-296).
T2 chain: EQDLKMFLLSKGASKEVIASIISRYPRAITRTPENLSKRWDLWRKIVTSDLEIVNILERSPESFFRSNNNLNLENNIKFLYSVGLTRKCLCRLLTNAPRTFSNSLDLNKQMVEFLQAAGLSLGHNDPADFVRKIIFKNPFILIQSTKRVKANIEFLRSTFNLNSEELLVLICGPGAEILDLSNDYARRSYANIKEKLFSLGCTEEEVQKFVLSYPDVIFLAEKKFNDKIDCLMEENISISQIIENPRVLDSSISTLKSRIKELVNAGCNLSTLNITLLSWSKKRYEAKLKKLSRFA
Described as above. Particulars: tags: RelA 430-551 TAD fusion; dsDNA, one strand shown.

“TAAGATGGCAGAGCCCGGTAATTAAGATGGCAGAGCCCGGTAATTAAGATGGCAGAGCCCGGTAATTAAGATGGCAGAGCCCGGTAATTAAGATGGCAGAGCCCGGTAAT”: the binding signal in assay [1] and in assay [2] was about 1.5 fold less than MTF in each case.
